# Data: PubChem BioAssay (NCATS)
# Results filed as inconclusive are left out. Entries that show only a call come without a potency. Values without a mark were called inactive. Calls of active or inactive are those of the source. Calls follow the shape of the dose curve; as a rule, active = well fitted curve in the direction sought with a large enough effect; inconclusive = small, poorly fitted or top-dose-only effect, or another doubt; inactive = no such curve, though single readings can be large; an effect the other way counts as inactive or inconclusive. Square brackets hold non-standard residues; d marks the D form. Peptide text beside a SMILES is read from it. Orn = NCCC[CH](N)C(=O)O
# Experiments:
# [1] = molecular target: ATP-dependent 6-phosphofructokinase (Trypanosoma brucei brucei) (UniProt O15648); test: qHTS Assay to Find Inhibitors of T. brucei phosphofructokinase: hit validation (AID 492961);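 also: luminescence reports ADP formed as PFK phosphorylates fructose-6-phosphate with ATP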
# Summary of the method: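 Compounds titrated; %activity normalized to 0x and 1x enzyme controls, curve-fitted. Readout: ADP-Glo luminescence after 45 min room-temperature reaction of 1.25 nM PFK, 0.1 mM ATP, 0.5 mM F6P, pH 8.0.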
# [2] = molecular target: Luciferin 4-monooxygenase (Photinus pyralis) (UniProt P08659); test: Biochemical firefly luciferase enzyme assay for NPC (AID 624030);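 also: purified P. pyralis luciferase at 10 nM with luciferin and ATP substrate; nearly all actives have a fitted effect of over 70% in size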
# Summary of the method: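 Purified P. pyralis luciferase at 10 nM in 50 mM Tris Acetate (final), luminescence read within 5 minutes of enzyme addition to compounds. Activity normalised to PTC124 versus DMSO; concentration-response curves classed by r2, magnitude and activity.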
# [3] = qHTS profiling for inhibitors of Plasmodium falciparum proliferation (AID 504749); also: potency is read from the fitted curve at half-maximal effect; as to all read-outs here: nearly all actives have a fitted effect of over 60% in size; details: P. falciparum in erythrocytes, SYBR Green DNA, 72 h; for activity, negative = inhibition: at 28.7 µM (top of the series)
# Summary of the method: (§1)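 Readout was DNA-dye fluorescence from lysed cultures, ex 485/em 535 nm. Parasitized red cells had grown 72 h with compound; data scaled between 0.29 uM artemisinin and DMSO wells and corrected using vehicle-only plates.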
# ATS189 = test: as above; details: P. falciparum in erythrocytes, SYBR Green DNA, 72 h; series mostly up to 28.7 µM
# Summary of the method: as §1
# C2A = test: as above; details: P. falciparum in erythrocytes, SYBR Green DNA, 72 h; series mostly up to 28.7 µM
# Summary of the method: as §1
# CP192 = test: as above; details: P. falciparum in erythrocytes, SYBR Green DNA, 72 h; series mostly up to 28.7 µM
# Summary of the method: as §1
# CP201 = test: as above; details: P. falciparum in erythrocytes, SYBR Green DNA, 72 h; series mostly up to 28.7 µM
# Summary of the method: as §1
# CP215 = test: as above; details: P. falciparum in erythrocytes, SYBR Green DNA, 72 h; series mostly up to 28.7 µM
# Summary of the method: as §1
# CP268 = test: as above; details: P. falciparum in erythrocytes, SYBR Green DNA, 72 h; series mostly up to 28.7 µM
# Summary of the method: as §1
# CP269 = test: as above; details: P. falciparum in erythrocytes, SYBR Green DNA, 72 h; series mostly up to 28.7 µM
# Summary of the method: as §1
# CP286 = test: as above; details: P. falciparum in erythrocytes, SYBR Green DNA, 72 h; series mostly up to 28.7 µM
# Summary of the method: as §1
# CP305 = test: as above; details: P. falciparum in erythrocytes, SYBR Green DNA, 72 h; series mostly up to 28.7 µM
# Summary of the method: as §1
# CP315 = test: as above; details: P. falciparum in erythrocytes, SYBR Green DNA, 72 h; series mostly up to 28.7 µM
# Summary of the method: as §1
# CP325 = test: as above; details: P. falciparum in erythrocytes, SYBR Green DNA, 72 h; series mostly up to 28.7 µM
# Summary of the method: as §1
# CP329 = test: as above; details: P. falciparum in erythrocytes, SYBR Green DNA, 72 h; series mostly up to 28.7 µM
# Summary of the method: as §1
# ECU = test: as above; details: P. falciparum in erythrocytes, SYBR Green DNA, 72 h; series mostly up to 28.7 µM
# Summary of the method: as §1
# FAB9 = test: as above; details: P. falciparum in erythrocytes, SYBR Green DNA, 72 h; series mostly up to 28.7 µM
# Summary of the method: as §1
# JCK = test: as above; details: P. falciparum in erythrocytes, SYBR Green DNA, 72 h; series mostly up to 28.7 µM
# Summary of the method: as §1
# PC49 = test: as above; details: P. falciparum in erythrocytes, SYBR Green DNA, 72 h; series mostly up to 28.7 µM
# Summary of the method: as §1
# Chain of ATP-dependent 6-phosphofructokinase (Trypanosoma brucei brucei) (O15648 whole entry, looked up): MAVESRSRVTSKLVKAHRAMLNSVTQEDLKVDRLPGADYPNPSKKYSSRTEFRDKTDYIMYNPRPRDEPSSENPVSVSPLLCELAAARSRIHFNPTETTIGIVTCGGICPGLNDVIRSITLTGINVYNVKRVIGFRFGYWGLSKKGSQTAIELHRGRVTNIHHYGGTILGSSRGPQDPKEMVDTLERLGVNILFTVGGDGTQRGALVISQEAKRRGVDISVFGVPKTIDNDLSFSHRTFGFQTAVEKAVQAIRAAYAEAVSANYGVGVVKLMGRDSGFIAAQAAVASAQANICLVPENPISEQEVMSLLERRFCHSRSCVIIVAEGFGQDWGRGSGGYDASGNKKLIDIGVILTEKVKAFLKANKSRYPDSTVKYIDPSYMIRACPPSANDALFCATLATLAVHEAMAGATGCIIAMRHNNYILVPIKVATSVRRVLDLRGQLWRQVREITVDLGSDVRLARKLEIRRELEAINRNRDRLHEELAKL
# Chain of Luciferin 4-monooxygenase (Photinus pyralis) (P08659 whole entry, looked up): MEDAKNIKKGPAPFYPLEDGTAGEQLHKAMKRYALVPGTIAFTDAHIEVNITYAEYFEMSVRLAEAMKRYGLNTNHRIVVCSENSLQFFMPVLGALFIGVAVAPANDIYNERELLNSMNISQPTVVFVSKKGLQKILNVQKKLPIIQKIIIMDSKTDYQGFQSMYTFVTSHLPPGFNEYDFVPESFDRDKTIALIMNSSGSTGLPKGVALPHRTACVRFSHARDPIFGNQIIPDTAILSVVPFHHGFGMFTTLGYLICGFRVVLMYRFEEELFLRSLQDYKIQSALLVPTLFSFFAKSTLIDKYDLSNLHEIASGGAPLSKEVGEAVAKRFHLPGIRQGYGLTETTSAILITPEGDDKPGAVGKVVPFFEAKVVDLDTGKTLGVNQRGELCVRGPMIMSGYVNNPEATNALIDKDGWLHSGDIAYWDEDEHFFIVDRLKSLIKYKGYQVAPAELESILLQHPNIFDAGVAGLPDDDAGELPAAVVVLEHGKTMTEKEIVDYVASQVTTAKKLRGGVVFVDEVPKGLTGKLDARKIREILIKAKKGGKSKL
smiles,measurement,setting,value
CC(C)CC1NC(=O)C(CCCN)NC(=O)C(C(C)C)NC(=O)C2CCCN2C(=O)C(Cc2ccccc2)NC(=O)C(CC(C)C)NC(=O)C(CCCN)NC(=O)C(C(C)C)NC(=O)C2CCCN2C(=O)C(Cc2ccccc2)NC1=O (configuration not stated) (cyclo(FPV[Orn]LFPV[Orn]L); configuration not given here),outcome,[1],inactive
CCNC(=O)[C@@H]1CCCN1C(=O)[C@H](CCCN=C(N)N)NC(=O)[C@H](CC(C)C)NC(=O)[C@@H](Cc1c[nH]c2ccccc12)NC(=O)[C@H](Cc1ccc(O)cc1)NC(=O)[C@H](CO)NC(=O)[C@H](Cc1c[nH]c2ccccc12)NC(=O)[C@H](Cc1cnc[nH]1)NC(=O)[C@@H]1CCC(=O)N1,outcome,[1],inactive
[S]=[Sb][S][Sb]=[S],outcome,[1],inactive
same,Potency,[2],inactive
same,"activity, negative = inhibition",[3]; parasite line A,8.49%
same,"activity, negative = inhibition",[3]; parasite line B,1.29%
same,Potency,ATS189,inactive
same,Potency,C2A,inactive
same,Potency,CP192,inactive
same,Potency,CP201,inactive
same,Potency,CP215,inactive
same,Potency,CP268,inactive
same,Potency,CP269,inactive
same,Potency,CP286,inactive
same,Potency,CP305,inactive
same,Potency,CP315,inactive
same,Potency,CP325,inactive
same,Potency,CP329,inactive
same,Potency,ECU,inactive
same,Potency,FAB9,inactive
same,Potency,JCK,inactive
same,Potency,PC49,inactive
CCOC(=O)/C=C(C)/C=C/CC(C)CCCC(C)C (configuration not stated),outcome,[1],inactive
same,Potency,[2],inactive
same,"activity, negative = inhibition",[3]; parasite line A,-0.0375%
same,"activity, negative = inhibition",[3]; parasite line B,8.06%
same,Potency,ATS189,inactive
same,Potency,C2A,inactive
same,Potency,CP192,inactive
same,Potency,CP201,inactive
same,Potency,CP215,inactive
same,Potency,CP268,inactive
same,Potency,CP269,inactive
same,Potency,CP286,inactive
same,Potency,CP305,inactive
same,Potency,CP315,inactive
same,Potency,CP325,inactive
same,Potency,CP329,inactive
same,Potency,ECU,inactive
same,Potency,FAB9,inactive
same,Potency,JCK,inactive
same,Potency,PC49,inactive
CCCCCCC(=O)O[C@H]1CC[C@H]2[C@@H]3CCC4CC(=O)C=C(C)[C@]4(C)[C@H]3CC[C@]12C (some centres not stated),outcome,[1],inactive
same,Potency,[2],inactive
same,"activity, negative = inhibition",[3]; parasite line A,-7.1%
same,"activity, negative = inhibition",[3]; parasite line B,-5.28%
same,Potency,ATS189,inactive
same,Potency,C2A,inactive
same,Potency,CP192,inactive
same,Potency,CP201,inactive
same,Potency,CP215,inactive
same,Potency,CP268,inactive
same,Potency,CP269,inactive
same,Potency,CP286,11.2 µM (active)
same,Potency,CP305,inactive
same,Potency,CP315,inactive
same,Potency,CP325,inactive
same,Potency,CP329,inactive
same,Potency,ECU,inactive
same,Potency,FAB9,inactive
same,Potency,JCK,inactive
same,Potency,PC49,inactive
C[C@H](N)Cc1ccccc1,outcome,[1],inactive
same,Potency,[2],inactive
same,"activity, negative = inhibition",[3]; parasite line A,-1.91%
same,"activity, negative = inhibition",[3]; parasite line B,-0.429%
same,Potency,ATS189,inactive
same,Potency,C2A,inactive
same,Potency,CP192,inactive
same,Potency,CP201,inactive
same,Potency,CP215,inactive
same,Potency,CP268,inactive
same,Potency,CP269,inactive
same,Potency,CP286,inactive
same,Potency,CP305,inactive
same,Potency,CP315,inactive
same,Potency,CP325,inactive
same,Potency,CP329,inactive
same,Potency,ECU,inactive
same,Potency,FAB9,inactive
same,Potency,JCK,inactive
same,Potency,PC49,inactive
CC(C)C(NC(=O)C(CC(=O)O)NC(=O)C(CCCCN)NC(=O)C(N)CCCN=C(N)N)C(=O)NC(Cc1ccc(O)cc1)C(=O)O (configuration not stated) (H-RKDVY-OH; configuration not given here),outcome,[1],inactive
CCCCCc1cc(O)c2c(c1)OC(C)(C)C1CC=C(C)CC21 (configuration not stated),outcome,[1],inactive
same,Potency,[2],inactive
same,Potency,[3]; parasite line A,3.55 µM (active)
same,Potency,[3]; parasite line B,1.12 µM (active)
same,Potency,ATS189,3.16 µM (active)
same,Potency,C2A,10 µM (active)
same,Potency,CP192,6.01 µM (active)
same,Potency,CP201,15.1 µM (active)
same,Potency,CP215,4.26 µM (active)
same,Potency,CP268,6.01 µM (active)
same,Potency,CP269,4.78 µM (active)
same,Potency,CP286,5.62 µM (active)
same,Potency,CP305,12 µM (active)
same,Potency,CP315,4.26 µM (active)
same,Potency,CP325,6.01 µM (active)
same,Potency,CP329,9.53 µM (active)
same,Potency,ECU,2 µM (active)
same,Potency,JCK,11.2 µM (active)
same,Potency,PC49,4.47 µM (active)
CCCN1CCCC2Cc3nc(N)ncc3CC21 (configuration not stated),outcome,[1],inactive
same,Potency,[2],inactive
same,"activity, negative = inhibition",[3]; parasite line A,2.28%
same,"activity, negative = inhibition",[3]; parasite line B,5.03%
same,Potency,ATS189,inactive
same,Potency,C2A,inactive
same,Potency,CP192,inactive
same,Potency,CP201,inactive
same,Potency,CP215,inactive
same,Potency,CP268,inactive
same,Potency,CP269,inactive
same,Potency,CP286,inactive
same,Potency,CP305,inactive
same,Potency,CP315,inactive
same,Potency,CP325,inactive
same,Potency,CP329,inactive
same,Potency,ECU,inactive
same,Potency,FAB9,inactive
same,Potency,JCK,inactive
same,Potency,PC49,inactive
C=CC[N+]1(C)CCC23c4c5ccc(O)c4O[C@H]2C(=O)CC[C@@]3(O)C1C5 (some centres not stated),outcome,[1],inactive
same,Potency,[2],inactive
same,"activity, negative = inhibition",[3]; parasite line A,14%
same,"activity, negative = inhibition",[3]; parasite line B,14.5%
same,Potency,ATS189,inactive
same,Potency,C2A,inactive
same,Potency,CP192,inactive
same,Potency,CP201,inactive
same,Potency,CP215,inactive
same,Potency,CP268,inactive
same,Potency,CP269,inactive
same,Potency,CP286,inactive
same,Potency,CP305,inactive
same,Potency,CP315,inactive
same,Potency,CP325,inactive
same,Potency,CP329,inactive
same,Potency,ECU,inactive
same,Potency,FAB9,inactive
same,Potency,JCK,inactive
same,Potency,PC49,inactive
C=CC[C@]1(O)CCC2C3CCC4=CCCCC4C3CCC21C (some centres not stated),outcome,[1],inactive
same,Potency,[2],inactive
same,"activity, negative = inhibition",[3]; parasite line A,-16.3%
same,"activity, negative = inhibition",[3]; parasite line B,-3.62%
same,Potency,ATS189,inactive
same,Potency,C2A,inactive
same,Potency,CP192,inactive
same,Potency,CP201,inactive
same,Potency,CP215,inactive
same,Potency,CP268,inactive
same,Potency,CP269,inactive
same,Potency,CP286,inactive
same,Potency,CP305,inactive
same,Potency,CP315,inactive
same,Potency,CP325,inactive
same,Potency,CP329,inactive
same,Potency,ECU,inactive
same,Potency,FAB9,inactive
same,Potency,JCK,inactive
same,Potency,PC49,inactive
